Assay outcomes deposited in PubChem BioAssay by National Center for Advancing Translational Sciences (NCATS).
rTrxR1 inhibitor: blocks rat thioredoxin reductase 1; O89049; Potency, µM (top dose mostly 114 µM), for the others: at the top dose activity change, negative = inhibition, actives largely listed as inhibitors; AID 588453; hit rate 1% among 390,000; recombinant rTrxR1, NADPH fluorescence consumption, selenite substrate; further: potency means the concentration at half of the fitted maximal effect; nearly all actives have a fitted effect of over 65% in size
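Rat TrxR1 (90 nM in the dispensed reagent) was pre-reduced with 400 uM NADPH for 5 min at room temperature, then incubated with compound for 15 min. After 400 uM selenite was added, NADPH fluorescence (Ex 340/Em 450 nm) was followed for 8 min.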
TrxR1 substrate: is turned over as a substrate by rat TrxR1. purified TrxR1 substrate turnover, NADPH consumption readout. Potency, µM (titrated, usually from 114 µM), for inactives: top-dose activity change, negative = substrate turnover. hit rate 0.01% among 390,000. AID 588456; further: potency means the concentration at half of the fitted maximal effect; nearly all actives have a fitted effect of over 50% in size
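Rat TrxR1, dispensed at 90 nM, was prereduced with 400 uM NADPH (final) for 5 min at ~22 deg C, then incubated with compound 15 min before 400 uM selenite. A first-read NADPH fluorescence drop versus no-compound background flagged substrates.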
PI4K2A block: inhibitors of human PI4K2A. activity change, negative = inhibition, % at 76.9 µM. hit rate 0.13% among 420,000. purified PI4K2A, ADP-Glo luminescence, 1 h; active compounds read low. AID 1346378; in the data active means activity change below about -50%; inconclusive means mostly about -30% to -49%;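 further: -100% = wells without enzyme as full effect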
Target sequence (Q9BTU6 whole entry, looked up): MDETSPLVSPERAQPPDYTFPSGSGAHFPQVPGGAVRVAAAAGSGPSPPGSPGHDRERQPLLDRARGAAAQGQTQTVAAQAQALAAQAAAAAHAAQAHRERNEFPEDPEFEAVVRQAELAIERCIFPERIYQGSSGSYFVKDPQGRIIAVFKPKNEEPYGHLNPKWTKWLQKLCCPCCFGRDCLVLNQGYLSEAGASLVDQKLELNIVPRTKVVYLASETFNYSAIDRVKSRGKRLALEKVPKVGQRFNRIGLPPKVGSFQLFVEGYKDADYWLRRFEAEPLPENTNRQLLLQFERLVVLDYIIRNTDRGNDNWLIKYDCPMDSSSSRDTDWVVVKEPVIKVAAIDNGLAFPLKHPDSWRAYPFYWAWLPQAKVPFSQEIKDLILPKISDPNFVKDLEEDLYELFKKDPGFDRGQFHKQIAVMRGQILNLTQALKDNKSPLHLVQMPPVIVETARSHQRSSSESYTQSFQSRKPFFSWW
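PI4K2A activity was measured by ADP-Glo luminescence: enzyme (4 ug/mL stock) and phosphatidylinositol (1.2 mM stock) in Tris pH 7.5/MgCl2/EGTA/Triton X-100 buffer were reacted with ATP (300 microM stock) for one hour at ambient temperature.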
GALK inh: galactokinase (human) inhibition | P51570 | Potency, µM (series often up to 57.5 µM), for the others: at the highest dose activity change, negative = inhibition, hits mostly inhibitors | Purified GALK, Kinase-Glo residual ATP luminescence | AID 1868 | hit rate 0.007% among 270,000; further: potency means the concentration at half of the fitted maximal effect
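5 nM enzyme, 35 uM ATP, 100 uM galactose, 20 mM HEPES pH8.0, 5 mM MgCl2; 1 h RT; residual ATP by Kinase-Glo Plus luminescence, qHTS format.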
Starred values were filed as active, the others as inactive; ? = inconclusive; · = not tested or not shown; [ ] = remark or other dose. Shown are actives, neighbours in structure and some others; about 1.1% of the full set was active somewhere. Unless noted, the call rests on the fitted dose curve; in most records, active means well fitted curve in the direction sought with a large enough effect; inconclusive means small, poorly fitted or top-dose-only effect, or another doubt; inactive means no such curve, though single readings can be large; an effect the other way counts as inactive or inconclusive. Unless noted, on the % scale 0 is the no-effect control and ±100 the full control effect.

SMILES	rTrxR1 inhibitor	TrxR1 substrate	PI4K2A block	GALK inh
O=C1N(Cc2ccccc2)CC2(Br)COCOC12O (stereo not given)	2.24µM*	8.2%[11.4 µM]	0.4	·
CCCCCCCCN1[C@@H](CC(=O)O)c2ccc(/C=C/C(=O)O)cc2S1(=O)=O	4.7%	-1.2%	·	·
COc1ccc(C2=NN(C(=O)c3ccccc3)C(c3cccc([N+](=O)[O-])c3)C2)cc1 (stereo not given)	19.2%	-6.7%	0.6	-2.5%
CS(=O)(=O)c1ccc(Cl)c(NC(=O)CCl)c1	12.6µM*	4.4%[57.1 µM]	-0.5	-0.9%
CCn1c(=O)cc(OCC(=O)N2CCN(c3cccc(Cl)c3)CC2)c2ccccc21	-6.6%	-12.3%	2.3	·
O=C(CSc1ccc(-c2ccco2)nn1)c1cccc([N+](=O)[O-])c1	15.8µM*	7.9%	-28.9	0.2%
COc1ccc(C2C(C#N)=C(N)Oc3cc(C)n(Cc4ccco4)c(=O)c32)cc1 (stereo not given)	3.16µM*	1.1%	-12.2	0.9%
Cc1cc2nc(-c3cc(NC(=O)c4cc5ccccc5o4)ccc3Cl)oc2cc1C	5.6%	-0.2%	-0.4	·
Cc1ccc2nc(Cl)c(C3CC(c4ccco4)=NN3S(C)(=O)=O)cc2c1 (stereo not given)	?	6.2%	0.1	4.8%
O=C(CCSc1ccccn1)c1ccccc1	2µM*	-6.2%[57.1 µM]	0.9	0.9%
CCN(CC)C(=O)c1cc([N+](=O)[O-])cc2c1-c1ccc([N+](=O)[O-])cc1C2=C(C#N)C#N	25.1µM*	-4.4%	2.5	2.7%
Cc1ccccc1NC(=O)C1CCN(S(=O)(=O)c2c(C)noc2/C=C/c2ccco2)CC1	-21.8%	-10.6%	-17.6	·
COc1ccc(-c2nc3oc4cc(OC)ccc4c(=O)c3c(=O)n2Cc2ccco2)cc1	?	6.0%	-12.0	0.3%
Cc1ccn2c(=O)nc(SCC(=O)NCCc3ccccc3)nc2c1	6.8%	10.2%	-3.1	·
COc1ccc(S(=O)(=O)N2CCCN(CC(=O)Nc3ccc(OC)c(Cl)c3)CC2)cc1	50.1µM*	5.1%	3.0	-2.8%
CN(C)CC1CC/C(=C\c2ccc(O)cc2)C1=O (stereo not given)	0.708µM*	-4.8%	-3.5	·
CC(C)OP(=O)(OC(C)C)C1(O)C(=O)Nc2ccc(Br)cc21 (stereo not given)	39.8µM*	-0.8%	4.4	4.0%
Cc1cccc(-c2nc(CS(=O)CC(=O)N3CC(C)CC(C)C3)c(C)o2)c1 (stereo not given)	39.8µM*	0.3%	1.0	2.6%
Cc1ccc(-c2nc3sc(CCNC(=O)c4ccc(F)c(F)c4)c(C)n3n2)cc1	9.6%[57.1 µM]	-5.0%[57.1 µM]	2.7	·
CCOC(=O)CC(NC(=O)c1cc2cc(OC)ccc2oc1=O)c1ccc(OC)cc1 (stereo not given)	17.0%	27.2%[11.4 µM]	2.9	·
CC(NC(CCc1ccccc1)C(=O)O)C(=O)N1C(=O)N(C)CC1C(=O)O (stereo not given)	·	·	-7.7	·
CCc1cccc2c(C(O)(c3c[nH]c4c(CC)cccc34)c3c[nH]c4c(CC)cccc34)c[nH]c12	6.4%	2.9%	·	·
CC1CCN(C(=O)c2ccc(S(=O)(=O)Cc3cccc(F)c3)c([N+](=O)[O-])c2)CC1	?	2.9%	16.2	1.1%
COc1ccc(CN2CC[C@H]3C=CC[C@@H](C(=O)NC4CCCCC4)[C@H]3C2=O)cc1OC	-12.0%	-4.5%	·	·
CS(=O)(=O)c1ncc(Cl)c(C(=O)Nc2ccc(OC(F)F)cc2)n1	39.8µM*	-13.2%	3.7	4.2%
SMILES	rTrxR1 inhibitor	TrxR1 substrate	PI4K2A block	GALK inh
O=C1[C@H](Cc2ccccc2)NC/C=C\C[C@@H](c2ccc(Cl)cc2)N1Cc1ccccc1	-3.3%	-1.8%	·	·
COCc1cc(S(=O)c2ccc(Cl)cc2)nc(C)n1 (stereo not given)	14.1µM*	-0.4%	-2.4	-1.3%
CCOC(=O)Nc1ccc2c(c1)N(C(=O)CCN1CCOCC1)c1ccccc1S2	16.2%	-1.9%	0.8	-0.7%
C=CCOC(=O)C1=C(C)N=c2s/c(=C3\C(=O)N(CC(=O)O)c4ccccc43)c(=O)n2C1c1ccc(OC)cc1 (stereo not given)	35.5µM*	-11.0%	-9.0	-6.8%
CCOc1ccccc1C(=O)NCc1ccc2c(c1)CCN2C(C)=O	14.7%[57.1 µM]	1.8%[57.1 µM]	5.7	·
Nc1c(C(=O)Nc2nc3ccccc3s2)sc2nc(-c3cccs3)ccc12	11.3%	-0.2%	-63.4*	-0.1%
CC1(C)S[C@@H]2[C@H](NC(=O)Cc3ccccc3)C(=O)N2[C@H]1C(=O)O (tested in a mixture with another compound)	·	·	-1.8	·
Cc1[nH]n(-c2ncc(-c3ccccc3)s2)c(=O)c1C(c1ccc(Cl)cc1)C(C#N)C#N (stereo not given)	22.4µM*	-7.5%	36.1	-3.2%
O=C(Nc1sc2c(c1C(=O)Nc1ccccc1)CCC2)c1ccc(Br)cc1	56.2µM*	2.7%	0.3	·
N#CC(C#N)=C1C=CC=CN1/C(=C\c1ccco1)C(=O)c1ccccc1	1.58µM*	-14.6%	10.6	1.2%
